According to PubChem BioAssay:

Experiment: small-molecule binders of probe aLefty1, primary screen, biochemical, small-molecule microarray, 635/667 nm fluorescence (AID 1153);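 also: score merges spot fluorescence with signal-to-noise ratio from the scanned slide images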
Settings: higher = more signal

Structure (SMILES) | composite z-score
CCOC(=O)C1=C[C@@H](c2ccccc2)N(S(=O)(=O)c2ccc(C)cc2)[C@H]1c1ccccc1Cl | 0.138
CCCNC(=O)[C@@]1(c2ccc([N+](=O)[O-])cc2)CC(=O)N(C2CCCCC2)[C@@H]1c1ccc(CO)cc1 | 0.062
COC(=O)Cn1c(C(=O)N(C)C)cc2c1C[C@H]1CN(C(=O)c3ccccc3)[C@@](Cc3ccc(F)cc3)(C(=O)OC)[C@@H]21 | 0.523
O=C1C[C@@](C(=O)NCCN2CCOCC2)(c2ccc([N+](=O)[O-])cc2)[C@@H](c2ccc(CO)cc2I)N1C1CCCCC1 | 0.0688
C=CCN1Cc2ccccc2[C@H]2OC(c3ccc(OCCCO)cc3)=N[C@@]2(CC=C)C1=O | 0.692
O=C1c2ccccc2[C@](Cc2ccccc2I)(C(=O)NCC(F)(F)F)[C@H](c2ccc(CO)cc2)N1C1CCCCC1 | 0.0686
COc1ccc(C(O)C2C=CC3C(=O)N(c4ccccc4)C(=O)C3N2Nc2ccc([N+](=O)[O-])cc2)cc1 (stereo not drawn) | 0.987
COCCOC(=O)N1C(=O)[C@@]2(c3cc(C#CCC(C(=O)OC)C(=O)OC)ccc31)[C@H](C(=O)N1CCc3cc(OC)c(OC)cc3C1)[C@H]1C(=O)O[C@H](c3ccccc3)[C@H](c3ccccc3)N1[C@@H]2c1ccc(OCCO)cc1 | 0.54
